Experimental data taken from the supplement of paper PMC13094657.
± gives the standard deviation of the averaged measurements.

Legend:
[1] = system: MDA-MB-231; assay: cell viability relative to vehicle unstimulated control (fraction); higher = more viable cells; conditions: pre-treatment time: 18 h then 24 h IFNg/TNF
[2] = system: MDA-MB-231; assay: kynurenine production, fold change vs DMSO IFNg/TNF control; higher = more kynurenine produced (less inhibition); conditions: pre-treatment time: 18 h then 24 h IFNg/TNF
Procedure, shortened: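 After trichloroacetic acid and p-dimethylaminobenzaldehyde treatment, supernatants were read at 492 nm, with 0–100 μM standards. These came from MDA-MB-231 cells (7 × 10^4/well, 96-well plates) pre-treated 18 h with natural products in 0.1% DMSO and then exposed 24 h to IFNγ (1 U/ml) and TNF (6.25 ng/ml) at 37°C. Values for kynurenine production are fold changes over same-plate cytokine-stimulated vehicle wells, averaged over duplicate plates in the first screening round.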
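Wherever cell viability relative to vehicle unstimulated control is given: viability of the cells left after supernatant collection, read with Deep Blue dye added for 4 h, as absorbance at 570 nm minus 600 nm.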

SMILES | cell viability [1] | kynurenine production [2]
C[C@H](CC[C@@H](O)C(C)(C)O)[C@H]1CC[C@@]2(C)[C@@H]3CC=C4[C@@H](CC[C@H](O[C@@H]5O[C@H](CO)[C@@H](O)[C@H](O)[C@H]5O)C4(C)C)[C@]3(C)[C@H](O)C[C@]12C [Mogroside I E1] (compound dose: 10 uM) | 0.906 ± 0.15 | 0.981 ± 0.35
CC(CCC(OC1OC(COC2OC(CO)C(O)C(O)C2O)C(O)C(O)C1OC1OC(CO)C(O)C(O)C1O)C(C)(C)O)C1CCC2(C)C3CC=C4C(CCC(OC5OC(COC6OC(CO)C(O)C(O)C6O)C(O)C(O)C5O)C4(C)C)C3(C)C(=O)CC12C (stereo not drawn) [11-oxo-mogroside V] (compound dose: 10 uM) | 1.1 ± 0.12 | 1.33 ± 0.053
COC(=O)C1=CO[C@@H](O[C@@H]2O[C@H](CO)[C@@H](O)[C@H](O)[C@H]2O)[C@@H]2C(CO)=CC[C@H]12 [Geniposide] (compound dose: 10 uM) | 0.947 ± 0.031 | 0.939 ± 0.023
C=C(C)C(=O)O[C@H]1CC2=C[C@@H](C/C(C)=C/[C@H]3OC(=O)C(=C)[C@H]13)OC2=O [Deoxyelephantopin] (compound dose: 10 uM) | 0.768 ± 0.041 | 0.117 ± 0.06
O=c1c(-c2ccc(O)cc2)coc2c([C@@H]3O[C@H](CO)[C@@H](O)[C@H](O)[C@H]3O)c(O)ccc12 [Puerarin] (compound dose: 10 uM) | 0.944 ± 0.027 | 0.927 ± 0.033
CC(C)=CCCC(C)CCO (stereo not drawn) [Citronellol] (compound dose: 10 uM) | 1.03 ± 0.057 | 0.845 ± 0.25
CC1(C)CC[C@]2(C(=O)O[C@@H]3O[C@H](CO)[C@@H](O)[C@H](O)[C@H]3O)CC[C@]3(C)C(=CC[C@@H]4[C@@]5(C)CC[C@H](O[C@@H]6O[C@H](C(=O)O)[C@@H](O)[C@H](O)[C@H]6O[C@@H]6O[C@H](CO)[C@@H](O)[C@H](O)[C@H]6O)C(C)(C)[C@@H]5CC[C@]43C)[C@@H]2C1 [Ginsenoside Ro] (compound dose: 10 uM) | 0.928 ± 0.091 | 1.05 ± 0.091
COC(=O)[C@H]1[C@H]2C[C@@H]3c4[nH]c5cc(OC)ccc5c4CCN3C[C@H]2C[C@@H](OC(=O)c2cc(OC)c(OC)c(OC)c2)[C@@H]1OC [Reserpine] (compound dose: 10 uM) | 0.954 ± 0.028 | 1.02 ± 0.067
C[C@H](CC(=O)C[C@@H](C)[C@H]1C[C@H](O)[C@@]2(C)C3=C(C(=O)C[C@]12C)[C@@]1(C)CCC(=O)C(C)(C)[C@@H]1C[C@@H]3O)C(=O)O [Ganoderic acid A] (compound dose: 10 uM) | 0.889 ± 0.073 | 0.857 ± 0.073
C[C@H]1O[C@@H](O[C@H]2CC[C@@]3(C)[C@@H](CC[C@]4(C)[C@@H]3C=C[C@]35OC[C@@]6(CCC(C)(C)C[C@H]63)[C@@H](O)C[C@]54C)[C@]2(C)CO)[C@H](O)[C@@H](O[C@@H]2O[C@H](CO)[C@@H](O)[C@H](O)[C@H]2O)[C@H]1O [Saikosaponin A] (compound dose: 10 uM) | 1.015 ± 0.0091 | 0.824 ± 0.1
CC(C)=CCC[C@](C)(O[C@@H]1O[C@H](CO)[C@@H](O)[C@H](O)[C@H]1O)[C@H]1CC[C@]2(C)[C@@H]1[C@H](O)C[C@@H]1[C@@]3(C)CC[C@H](O)C(C)(C)[C@@H]3CC[C@]12C [Ginsenoside C-K] (compound dose: 10 uM) | 0.969 ± 0.016 | 0.912 ± 0.14
CC(=O)O[C@@H]1C[C@@]23C[C@@]24CC[C@H](O[C@@H]2OC[C@@H](O)[C@H](O)[C@H]2O)C(C)(C)[C@@H]4CC[C@H]3[C@]2(C)C[C@@H]3O[C@]4(C[C@@H](C)[C@@H]3[C@@]12C)OC[C@@]1(C)O[C@@H]41 [26-Deoxyactein] (compound dose: 10 uM) | 0.9809 ± 0.0077 | 0.911 ± 0.22
C/C=C(/C)C(=O)O[C@H]1[C@H](OC(C)=O)[C@]2(CO)[C@H](O)C[C@]3(C)C(=CC[C@@H]4[C@@]5(C)CC[C@H](O[C@@H]6O[C@H](C(=O)O)[C@@H](O[C@@H]7O[C@H](CO)[C@@H](O)[C@H](O)[C@H]7O)[C@H](O)[C@H]6O[C@@H]6O[C@H](CO)[C@@H](O)[C@H](O)[C@H]6O)[C@](C)(CO)[C@@H]5CC[C@]43C)[C@@H]2CC1(C)C [Escin IB] (compound dose: 10 uM) | 0.915 ± 0.022 | 0.801 ± 0.012
C[C@H]1[C@H](C)CC[C@]2(C(=O)O)CC[C@]3(C)C(=CC[C@@H]4[C@@]5(C)C[C@@H](O)[C@H](O)[C@@](C)(CO)[C@@H]5CC[C@]43C)[C@H]12 [Asiatic acid] (compound dose: 10 uM) | 1.01 ± 0.018 | 0.85 ± 0.16
